Experimental data: PubChem BioAssay AID488969 (Vanderbilt High Throughput Screening Facility, 2010)
The full ranking holds about 110,000 compounds; the median of “z-score” is about -0.1, and the highest 2% start at about 2. This excerpt belongs to a sample that is enriched for the highest values. Calls of active or inactive are those of the source.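 The calls were made as follows: active = z-score in the third read window above 3 or below -3; inactive = the rest.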

These molecules were tested against Metabotropic glutamate receptor 8 (Rattus norvegicus) (UniProt P70579) (assay: mGluR8 Gi/Go-coupled signaling modulation – cell-based, rat, thallium flux, HTS, primary screen (AID 488969)). Details: HEK293 rat mGluR8, GIRK (G protein-gated inwardly rectifying potassium channel) thallium flux, FluoZin2; at 10 µM; stronger effect = higher value; submaximal glutamate (EC20) added with thallium.
Chain of Metabotropic glutamate receptor 8 (Rattus norvegicus) (P70579 whole entry, looked up): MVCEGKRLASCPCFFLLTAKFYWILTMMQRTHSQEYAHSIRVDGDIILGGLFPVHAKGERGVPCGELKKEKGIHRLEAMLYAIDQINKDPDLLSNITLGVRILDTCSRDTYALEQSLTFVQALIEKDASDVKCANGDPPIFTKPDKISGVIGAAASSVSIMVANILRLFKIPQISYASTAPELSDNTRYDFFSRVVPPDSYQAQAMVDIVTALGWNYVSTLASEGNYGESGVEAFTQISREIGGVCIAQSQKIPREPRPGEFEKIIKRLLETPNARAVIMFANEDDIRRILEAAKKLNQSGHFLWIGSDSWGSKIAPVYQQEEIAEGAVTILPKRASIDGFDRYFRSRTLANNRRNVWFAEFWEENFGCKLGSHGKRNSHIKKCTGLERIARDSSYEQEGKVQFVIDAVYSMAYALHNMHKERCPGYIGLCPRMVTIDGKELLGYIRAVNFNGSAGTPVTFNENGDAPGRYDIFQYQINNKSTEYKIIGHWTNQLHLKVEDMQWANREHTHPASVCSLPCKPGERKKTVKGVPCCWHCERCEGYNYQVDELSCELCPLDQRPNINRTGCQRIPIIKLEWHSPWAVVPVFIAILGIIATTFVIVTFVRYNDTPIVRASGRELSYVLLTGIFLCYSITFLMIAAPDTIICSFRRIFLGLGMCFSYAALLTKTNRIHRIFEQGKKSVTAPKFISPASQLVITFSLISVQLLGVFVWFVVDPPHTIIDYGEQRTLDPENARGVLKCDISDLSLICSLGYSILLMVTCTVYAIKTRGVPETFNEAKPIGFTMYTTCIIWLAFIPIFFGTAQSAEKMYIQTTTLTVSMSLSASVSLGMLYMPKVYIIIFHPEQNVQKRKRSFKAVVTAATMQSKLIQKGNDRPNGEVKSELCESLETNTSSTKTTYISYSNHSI
Work on Cc1cc(/C([O-])=C(/C(=S)Nc2ccc(F)cc2)[n+]2ccccc2)c(C)n1-c1ccc(F)cc1 yielded a z-score of -0.454. Molecule Cc1cc(-c2nn(-c3ccccc3)cc2/C=C2\SC(N)=NC2=O)ccc1OC(C)C has a z-score of -0.0568. In the case of Oc1[nH]c2ccccc2c1N=Nc1ccccc1F, the z-score is reported as 0.0754. With COc1ccc(NC(=O)C(NC(=O)CC2NC(=O)NC2=O)c2ccccc2)cc1 (stereo not drawn) the z-score was 0.0457. CC(=O)Nc1nc(=S)ss1 gave a z-score of 0.468. Molecule CC(C)N(C(=O)Nc1ccc2nccnc2c1)C(C)C has a z-score of -0.935. Molecule O=C1CC(c2ccc3c(c2)OCO3)c2cc3c(cc2N1)OCCO3 (stereo not drawn) has a z-score of 0.0815. Work on C=CCN(CC=C)S(=O)(=O)c1ccc(NC(=S)NC(=O)c2ccc(-c3ccccc3)cc2)cc1 yielded a z-score of -0.107. For Cc1cc(C)n(C(=O)c2ccc(C)c(F)c2F)n1, the z-score was -0.238. COc1cc(Cl)c(C)cc1NC(=O)CSC was tested, and the z-score was 0.0277. CCCn1c(=N)n(CC(O)COc2cccc(C)c2)c2ccccc21 (stereo not drawn) was tested, and the z-score was 3.74 (active). Work on O=C(NNC(=O)C1CC1c1ccccc1)Nc1cccc(Cl)c1 (stereo not drawn) yielded a z-score of -0.494. Work on COc1ccc(S(=O)(=O)N2CCC(c3cc(-c4cccc5ccccc45)n[nH]3)CC2)cc1 yielded a z-score of 2.15. For CN(Cc1ccccc1)C(=S)NC(=O)c1ccc(-c2ccccc2)cc1, the z-score was 4.13 (active). Work on CCCCN(C)C(=S)Nc1ccc(Oc2ccccc2)cc1 yielded a z-score of 1.42. In the case of CNC(=S)N/N=C(\C)c1cccc([N+](=O)[O-])c1, the z-score is reported as -0.339. CCn1c(SCc2ccc(C#N)cc2)nnc1-c1cccc(Cl)c1 showed a z-score of -0.177. For O=C(Nc1nncs1)C1COc2ccccc2O1 (stereo not drawn), the z-score was 0.542. CCN1CCN(Cc2cccc(Oc3ccccc3)c2)CC1 gave a z-score of 0.156. In the case of COc1ccc(CN(CCC#N)C(=S)NC(=O)c2ccccc2)cc1, the z-score is reported as 4.49 (active). O=C1/C(=C\Nc2ccc(Cl)cc2)CCN1c1ncccn1 was tested, and the z-score was 0.111. In the case of Cn1ccnc1SCC(=O)Nc1ccc2nc(SCC(=O)NC3CC3)sc2c1, the z-score is reported as -0.00819. Cc1cc(C)c2nc(NC(=O)c3ccc(OCC4CCCO4)cc3)sc2c1 (stereo not drawn) was tested, and the z-score was -0.201. In the case of O=C(CSc1nc2ccc(Cl)cc2[nH]1)Nc1ccc2c(c1)CCC2, the z-score is reported as 3.89 (active). Molecule COC(=O)c1ccccc1NC(=O)CN(c1ccccc1)S(=O)(=O)N(C)C has a z-score of -1.07. For Cc1ccc(-c2nnc(SCC(=O)Nc3ccc4c(c3)OCCO4)n2N)cc1, the z-score was 14.1 (active). Work on Cc1ccc(NC(=O)c2c(Cl)n(C)c3ccccc23)cc1 yielded a z-score of -0.377. CC1CCc2c(sc(NC(=O)COC(=O)c3ccccc3NCc3ccco3)c2C#N)C1 (stereo not drawn) was tested, and the z-score was -0.152.
